# Experimental data: the supplement of paper PMC13380429
# Tests used:
# [1] = system: Vero E6 infected with SARS-CoV-2; test: morphology score (similarity to uninfected cells); higher = more like uninfected cells; settings: 24 h
# [2] = system: Vero E6 infected with SARS-CoV-2; test: SARS-CoV-2 infection rate relative to infected DMSO; higher = more infection, active = 60 or less; settings: 24 h
SMILES,morphology score [1],SARS-CoV-2 infection rate [2]
O=C(CC12CC3CC(CC(C3)C1)C2)Nc1cccc2nc(NCCNCCO)ccc12 (10 µM),-0.132,116% (inactive)
COc1cc(-c2ncn(/C=C\C(=O)OC(C)C)n2)cc(C(F)(F)F)c1 (10 µM),-0.358,114% (inactive)
O=P(O)(O)C(O)(Cc1cnc2ccccn12)P(=O)(O)O [minodronic-acid] (10 µM),-0.0261,108% (inactive)
Cc1ccc(NC2=CC(=O)c3sc(C)nc3C2=O)cc1 [ryuvidine] (0.833333 µM),0.165,104% (inactive)
Cc1ncc(C[n+]2csc(CCOP(=O)(O)OP(=O)(O)O)c2C)c(N)n1 [thiamine-pyrophosphate] (10 µM),0.112,105% (inactive)
Clc1cccc(-c2nnnn2Cc2cccnc2)c1Cl (10 µM),0.0426,99.5% (inactive)
O=C(Nc1ccc(Cl)cc1)Nc1ccc(Cl)c(Cl)c1 [triclocarban] (10 µM),0.0739,98.5% (inactive)
CC(C)OC(=O)[C@H](C)N[P@@](=O)(OC[C@H]1O[C@@H](n2ccc(=O)[nH]c2=O)[C@](C)(F)[C@@H]1O)Oc1ccccc1 (10 µM),0.087,108% (inactive)
CCCCCCCCCCCCCCCCO [1-hexadecanol] (10 µM),-0.278,110% (inactive)
CC(C)c1cccc2c(-c3ccccc3)cc(-c3ccc(-c4ccc(C(=O)O)cc4)[nH]3)nc12 (10 µM),0.104,87.5% (inactive)
CC(=O)O[C@@]12CO[C@@H]1C[C@H](O)[C@@]1(C)C(=O)[C@H](O)C3=C(C)[C@@H](O)C[C@@](O)([C@@H](OC(=O)c4ccccc4)[C@H]21)C3(C)C [10-deacetylbaccatin] (10 µM),0.18,109% (inactive)
C[C@H](Nc1ncnc2[nH]cnc12)c1nc2ccc(F)cc2c(=O)n1-c1ccccc1 [acalisib] (0.833333 µM),-0.115,110% (inactive)
CN1[C@@H]2C[C@@H](O)C[C@H]1[C@@H]1O[C@@H]12 [scopine] (10 µM),0.146,93.5% (inactive)
OC(CCN1CCCCC1)(c1ccccc1)C1CC2C=CC1C2 (configuration not stated) [biperiden] (10 µM),0.48,75.5% (inactive)
C[C@H](N)C(=O)N[C@@H](CCC(N)=O)C(=O)O [dipeptamin] (10 µM),0.00346,102% (inactive)
CCCCCCCCNC(=O)/C(C#N)=C/c1cn(CCCN(C)C)c2ccccc12 [dynole-34-2] (10 µM),0.659,35.5% (active)
O=C(O)CCNc1cc(N2CCc3ccccc3CC2)nc(-c2ccccn2)n1 (10 µM),0.19,101% (inactive)
O=C(O)c1cc(=O)[nH]c(=O)[nH]1 [orotic-acid] (10 µM),0.104,104% (inactive)
Cc1cc(NC(=O)NCCN2CCC(O)(Cc3ccccc3)CC2)c2ccccc2n1 [palosuran] (10 µM),-0.00351,112% (inactive)
CC12CCC(C(=O)N(CCCCN3CCN(c4ccccn4)CC3)C1=O)C2(C)C (configuration not stated) [piricapiron] (10 µM),0.11,103% (inactive)
COc1cc(NC(=O)Nc2cccc(CNC(=O)O[C@H]3CCOC3)c2)ccc1-c1cnco1 [merimepodib] (10 µM),0.447,62.5% (inactive)

SMILES,morphology score [1],SARS-CoV-2 infection rate [2]
"COc1cc2c(cc1OC)[C@H](C)NCC2 [Isoquinoline,-6,7-dimethoxy-1-methyl-1,2,3,4-tetrahydro,] (10 µM)",0.0205,105% (inactive)
C[C@@]1(c2cc(-c3cncnc3)c(F)cc2F)CCSC(N)=N1 (10 µM),0.151,106% (inactive)
COc1ccc2c(c1)CN(C)CC2c1ccc(Cl)c(Cl)c1 (configuration not stated) [diclofensine] (10 µM),0.0249,106% (inactive)
O=C(O)Cc1ccc(OCCNC[C@H](O)c2ccccc2)cc1 (10 µM),-0.102,106% (inactive)
CC(CN(C)C)CN1c2ccccc2CCc2ccccc21 (configuration not stated) [trimipramine] (10 µM),0.451,80.5% (inactive)
CN1CCC(=C2c3ccccc3Sc3ccccc32)CC1 [pimethixene] (10 µM),0.373,85.5% (inactive)
C[C@H]1[C@H](C)CC[C@]2(C(=O)O)CC[C@]3(C)C(=CC[C@@H]4[C@@]5(C)C[C@@H](O)[C@H](O)[C@@](C)(CO)[C@@H]5CC[C@]43C)[C@H]12 [asiatic-acid] (10 µM),-0.135,108% (inactive)
CN1C(=O)c2c(nn(Cc3ccc(-c4cccc(F)n4)cc3)c2Nc2ccccc2)N2C1=N[C@@H]1CCC[C@@H]12 (10 µM),0.38,105% (inactive)
C=C[C@@]1(C)CC(=O)[C@]2(O)[C@@]3(C)[C@@H](O)CCC(C)(C)[C@@H]3[C@H](OC(=O)CCN(C)C)[C@H](OC(C)=O)[C@@]2(C)O1 [colforsin-daproate] (0.833333 µM),0.5,88.5% (inactive)
O=C(O)c1ccccc1C(=O)Nc1ccc(S(=O)(=O)Nc2nccs2)cc1 [phthalylsulfathiazole] (10 µM),0.162,102% (inactive)
CNCCCOc1cc(F)c(-c2c(Cl)nc3ncnn3c2N[C@@H](C)C(F)(F)F)c(F)c1 [cevipabulin] (10 µM),-0.0738,92% (inactive)
CC(C)c1ccc2oc3nc(N)c(C(=O)O)cc3c(=O)c2c1 [amlexanox] (10 µM),-0.183,111% (inactive)
CC(=C(CCO)SSCC1CCCO1)N(C=O)Cc1cnc(C)nc1N (stereo in doubt) [fursultiamine] (10 µM),0.0723,110% (inactive)
c1cnc2cc3c(cc2n1)[C@@H]1CNC[C@H]3C1 [varenicline] (10 µM),-0.0409,101% (inactive)
CCC1(c2ccccc2)C(=O)N(COC)C(=O)N(COC)C1=O [eterobarb] (10 µM),-0.0955,106% (inactive)
N[C@H](Cc1cc(I)c(Oc2ccc(O)c(I)c2)c(I)c1)C(=O)O [liothyronine-(isomer)] (10 µM),0.127,106% (inactive)
O=C(Nc1nc(-c2cc(Cl)cs2)c(N2CCN(C3CCCCC3)CC2)s1)c1cnc(N2CCC(C(=O)O)CC2)c(Cl)c1 [avatrombopag] (10 µM),0.0997,100% (inactive)
NCCC(O)(P(=O)(O)O)P(=O)(O)O [pamidronate] (10 µM),0.09,114% (inactive)
Cc1nn(C)c2c1C(c1cccc(Cl)c1)=NCCN2 [zometapine] (10 µM),0.136,104% (inactive)
COc1ccc(CNC(=O)/C=C/c2ccc3[nH]cc(CCN(C)C)c3c2)cc1 (10 µM),0.155,88.5% (inactive)
COc1ccc(C2CC(c3c(O)cc(C)oc3=O)=NCCS2)c(OC)c1 (configuration not stated) (10 µM),0.0127,101% (inactive)

SMILES,morphology score [1],SARS-CoV-2 infection rate [2]
CCOC(=O)Nc1ccc(NCc2ccc(F)cc2)cc1N [Retigabine] (10 µM),0.067,106% (inactive)
CCOC(=O)[C@@]1(CCCCCCOc2ccc(Cl)cc2)CO1 [etomoxir] (10 µM),-0.0546,109% (inactive)
N#Cc1ccc(C2CCCc3cncn32)cc1 (configuration not stated) [fadrozole] (10 µM),0.114,102% (inactive)
O=C(Cn1ccnc1[N+](=O)[O-])NCCO [etanidazole] (10 µM),0.0673,94.5% (inactive)
NC1=N[C@@]2(c3cc(NC(=O)c4ccc(F)cn4)ccc3F)COC[C@H]2CS1 (10 µM),0.00208,116% (inactive)
O=P(O)(O)C(O)(Cc1cccnc1)P(=O)(O)O [risedronate] (10 µM),0.123,89% (inactive)
CCC(NC(C)C)C(O)c1ccc(O)c2[nH]c(=O)ccc12 (configuration not stated) [procaterol] (10 µM),0.142,88% (inactive)
CC(OC(=O)OC1CCCCC1)OC(=O)C1=C(CSc2nnnn2CCN(C)C)CS[C@@H]2[C@H](NC(=O)Cc3csc(N)n3)C(=O)N12 (some centres not stated) [cefotiam-cilexetil] (10 µM),-0.0288,109% (inactive)
CNC(=O)c1ccc2c(c1)CCO[C@H]2CCN1CCN(c2ccc(C(N)=O)cc2)CC1 (10 µM),0.0173,106% (inactive)
Cn1cc([S+](C)[O-])c(=O)c2ccc(F)cc21 (configuration not stated) [flosequinan] (10 µM),0.195,96.5% (inactive)
CNC1CC(c2ccc(Cl)c(Cl)c2)c2ccccc21 (configuration not stated) [indatraline] (10 µM),-0.112,114% (inactive)
Cc1nc(N)sc1-c1ccnc(Nc2ccc(N3CCOCC3)cc2)n1 (0.833333 µM),0.443,93% (inactive)
CC(=O)Nc1ccc(CC(=O)O)cc1 [actarit] (10 µM),0.181,99.5% (inactive)
O=C(NCC(=O)N1CCCCC1)Nc1ccc2nnsc2c1 (10 µM),-0.144,110% (inactive)
COc1c(O)cc2c(c1O)[C@@H]1O[C@H](CO)[C@@H](O)[C@H](O)[C@H]1OC2=O [bergenin] (10 µM),0.087,96% (inactive)
CN1CCC[C@@H]1CCSc1ccc(O)cc1 (10 µM),-0.0396,112% (inactive)
CN1CCN2c3c(cccc31)[C@@H]1CN(CCCC(=O)c3ccc(F)cc3)CC[C@@H]12 [lumateperone] (10 µM),0.348,86% (inactive)
CC(=O)Oc1ccccc1C(=O)Oc1cccc(CO[N+](=O)[O-])c1 (10 µM),0.178,101% (inactive)
C=CC[N+]1([C@H]2C[C@H]3[C@@H]4CC[C@H]5C[C@H](O)[C@@H](N6CCOCC6)C[C@]5(C)[C@H]4CC[C@]3(C)[C@H]2OC(C)=O)CCCC1 (10 µM),0.061,110% (inactive)
